Results: PubChem BioAssay

biological target: Streptavidin (Streptomyces avidinii) (UniProt P22629); test: compounds binding control protein streptavidin – biophysical, small-molecule microarray, 635/667 nm fluorescence, artefact control for SMM compound annotation, primary screen (AID 1147); conditions: higher = more signal;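 further: signal reflects streptavidin binding to arrayed compounds as a control protein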
Sequence (P22629 whole entry, looked up): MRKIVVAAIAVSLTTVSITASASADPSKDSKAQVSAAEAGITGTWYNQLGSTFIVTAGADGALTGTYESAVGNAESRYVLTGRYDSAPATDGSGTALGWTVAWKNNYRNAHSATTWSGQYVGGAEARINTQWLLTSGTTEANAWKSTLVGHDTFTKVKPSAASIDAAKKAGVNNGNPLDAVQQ

SMILES	composite z-score
COCC(=C=CC[C@@H](O)c1ccc(CO)o1)CCO	-0.618
CC(C)N1C(=O)c2ccccc2[C@@H](C(=O)NCCCN(C)C)[C@@H]1c1ccc(CO)cc1	-0.418
C=C[C@@H](COC(C)=O)N(Cc1ccc([N+](=O)[O-])cc1)S(=O)(=O)c1ccc(Br)cc1	0.861
CC(C)C(=C=CC[C@@H](O)c1ccccc1OCCO)C[C@@H](O)c1ccccn1	-0.0132
C=CCNC(=O)[C@@H]1[C@H]2C(=O)O[C@H](c3ccccc3)[C@H](c3ccccc3)N2[C@H](c2ccc(O)cc2)[C@@]12C(=O)N(C(=O)OCCOC)c1ccccc12	1.56
CC(C)(C)OC(=O)CC[C@@]1(C(=O)NCCN2CCOCC2)N=C(c2ccc(OCCCO)cc2)O[C@@H]1c1ccccc1	1.12
N#Cc1ccc(NN2C(C(O)C3CCCCC3)C=CC3C(=O)N(c4ccccc4)C(=O)C32)cc1 (stereo not given)	1.75
C=CCN1C(=O)[C@]2(O[C@H](CCO)[C@@H]([Si](C)(C)c3ccc(OC)cc3)[C@@H]2C)c2cc(NC(=O)[C@H](C)O)ccc21	0.553
O=C1O[C@H](c2ccccc2)[C@H](c2ccccc2)N2[C@H]1[C@@H](C(=O)N1CCN(c3ncccn3)CC1)[C@]1(C(=O)Nc3ccccc31)[C@H]2c1ccc(OCCO)cc1	-0.0363
O=C1OCCC/C=C\[C@H]2OC34C=CCN(Cn5nnc6ccccc65)C(=O)[C@H]3N(CCCCCO)C(=O)[C@@H]4C12 (stereo not given in full)	-1.21
COc1cc2c(cc1OC)CN(C(=O)[C@@H]1[C@H]3C(=O)O[C@H](c4ccccc4)[C@H](c4ccccc4)N3[C@H](c3ccccc3OCCO)[C@@]13C(=O)Nc1ccc(C#CCNC(N)=O)cc13)CC2	0.684
COC(=O)[C@@]1(Cc2ccccc2)[C@H]2c3cc(C(=O)N4CCCC4)n(C)c3C[C@H]2CN1C(=O)c1ccccc1	1.64
O=C1O[C@H](c2ccccc2)[C@H](c2ccccc2)N2[C@H]1[C@@H](C(=O)Nc1nc3ccccc3s1)[C@]1(C(=O)Nc3ccccc31)[C@H]2c1ccc(O)cc1	1.2
CCN(CC)c1ccc(N2CC=CC34O[C@@H]5C=CCCOC(=O)C5[C@H]3C(=O)N(CCCCCO)[C@@H]4C2=O)cc1 (stereo not given in full)	-0.45
COCCOC(=O)N1C(=O)[C@@]2(c3cc(C#CCC(C(=O)OC)C(=O)OC)ccc31)[C@H](c1ccc(O)cc1)N1[C@H](c3ccccc3)[C@H](c3ccccc3)OC(=O)[C@H]1[C@@H]2C(N)=O	1.04
NC(=O)NCC#Cc1ccc2c(c1)[C@]1(C(=O)N2)[C@H](C(=O)N2CCCCCCC2)[C@H]2C(=O)O[C@H](c3ccccc3)[C@H](c3ccccc3)N2[C@@H]1c1ccc(OCCO)cc1	2.11
CC(C)N1CC=CC23O[C@@H]4C=CCOC(=O)[C@@H]4[C@H]2C(=O)N(CCO)[C@@H]3C1=O (stereo not given in full)	-1.05
COc1ccc(CCNC(=O)[C@@]2(c3ccc([N+](=O)[O-])cc3)CC(=O)N(CC34CC5CC(CC(C5)C3)C4)[C@@H]2c2ccc(CO)cc2)cc1	0.531

SMILES	composite z-score
COCCOC(=O)N1C(=O)[C@@]2(c3ccccc31)[C@H](C(=O)NC[C@H](O)c1ccccc1)[C@H]1C(=O)O[C@H](c3ccccc3)[C@H](c3ccccc3)N1[C@@H]2c1ccc(OCCO)cc1	0.168
COc1ccc(C(O)C2C=CC3C(=O)NC(=O)C3N2Nc2ccccn2)cc1OCc1ccccc1 (stereo not given)	0.428
COCCOC(=O)N1C(=O)[C@@]2(c3cc(C#CC4=CCCCC4)ccc31)[C@H](C(=O)NC[C@H](O)c1ccccc1)[C@H]1C(=O)O[C@H](c3ccccc3)[C@H](c3ccccc3)N1[C@@H]2c1ccc(O)cc1	1
COc1ccc([Si](C)(C)[C@@H]2[C@@H](CCn3cc([C@H](O)c4ccccc4)nn3)O[C@]3(C(=O)N(Cc4ccc(N5C(=O)c6cccc7cccc5c67)cc4)c4ccccc43)[C@H]2C)cc1	-0.378
[N-]=[N+]=NCc1ccccc1C[C@]1(C(=O)O)N=C(c2ccc(OCCCO)cc2)O[C@H]1c1ccccc1CN=[N+]=[N-]	1.66
CC(C)NC(=O)[C@@H]1c2ccccc2C(=O)N(Cc2ccccc2)[C@H]1c1ccc(CO)cc1	-0.501
COCCOC(=O)N1C(=O)[C@@]2(c3cc(C#CCNC(N)=O)ccc31)[C@H](c1ccccc1OCCO)N1[C@H](c3ccccc3)[C@H](c3ccccc3)OC(=O)[C@H]1[C@@H]2C(N)=O	0.234
O=C1C2C=CC(C(O)c3ccc(B(O)O)cc3)N(Nc3ccccc3)C2C(=O)N1c1ccccc1 (stereo not given)	0.471
COC(=O)[C@@]1(Cc2ccc(F)cc2)[C@H]2c3cc(C(=O)N(C)C)n(CCc4ccccn4)c3C[C@H]2CN1C(=O)c1ccccc1	-0.0936
Cc1ccc(S[C@]2(C(=O)NC3CC3)CC(=O)N(Cc3ccccc3)[C@@H]2c2ccc(CO)cc2)cc1	-0.807
O=C1C2C=CC(C(O)c3ccc(F)cc3)N(Nc3ccccc3)C2C(=O)N1c1ccccc1 (stereo not given)	0.0517
Cc1cc(C)c(C(O)C2C=CC3C(=O)N(C)C(=O)C3N2Nc2ccccc2)c(C)c1 (stereo not given)	0.66
[N-]=[N+]=NCc1ccccc1C[C@]1(C(=O)NCCN2CCOCC2)N=C(c2ccc(OCCCO)cc2)O[C@H]1c1ccccc1N=[N+]=[N-]	1.05
O=C(OCCF)C1=CCC(c2cccc(Cl)c2)O1 (stereo not given)	0.112
[N-]=[N+]=NCc1ccccc1C[C@]1(C(=O)NCC(O)CO)N=C(c2ccc(OCCCO)cc2)O[C@H]1c1ccccc1N=[N+]=[N-] (stereo not given in full)	0.22
COCC1=C2[C@@H](CCc3ccccc3)OB(O)C[C@@H]2[C@@H]2C(=O)N(Cc3ccccc3)C(=O)[C@@H]2C1	0.0569
[N-]=[N+]=Nc1ccccc1[C@H]1OC(c2ccc(OCCCO)cc2)=N[C@@]1(CCS(=O)(=O)c1ccccc1)C(=O)O	0.433
